Hit rate of the full screen: of about 1,300 compounds, about 850 (65%) were called active. Another 1% or so got no clear call; they are omitted. No rule for the calls is given here. The set was probably picked from earlier hits. The list is a sample of the results. Measured potencies and affinities stand elsewhere.
Each compound was assayed against Dual specificity tyrosine-phosphorylation-regulated kinase 1A (Rattus norvegicus) (UniProt Q63470) (assay: Dyrk1A enzyme activity inhibition – biochemical, cherry-pick, plate reader, 2124-01, dose response (AID 588345)). Details: Dyrk1A kinase biochemical assay; series mostly up to 12 µM; activity change, negative = inhibition: at the top concentration.

Activity change, negative = inhibition, inactive:
Oc1ccc2c(ccc3[nH]cnc32)c1 -2.1%
COC(=O)NNC(=O)COc1ccc(Cl)cc1 -0.602%
NNc1nccc(Nc2ccccc2C(=O)O)n1 -81.3%
COc1nc(C)ccc1-c1noc(-c2ccccn2)n1 -4.21%
O=C(Cn1cc(COc2ccccc2C(F)(F)F)nn1)c1ccc(O)cc1 -13.4%
Fc1ccccc1/C=N/Nc1ncnc2nc[nH]c12 11.1%
Cc1ccsc1/C=N/Nc1ncnc2nc[nH]c12 -0.099%
CCCCNC(=S)Nc1ccc2cn[nH]c2c1 -0.332%
O=c1c2c(O)cc(O)cc2oc2c(O)ccc(O[C@H]3O[C@@H](CO)[C@H](O)[C@@H](O)[C@@H]3O)c12 13.6%
O=C1C=CC(O)(c2cc(=O)c3c(O)cc(O)cc3o2)C=C1 -5.93%
CS(=O)(=O)Nc1ccc(-c2ccc(/C=C3\SC(N)=NC3=O)o2)cc1 -4.55%
COc1ccc2c(Cl)c(C(N)=O)sc2c1 0.271%
CSc1nc(SCC(=O)NCc2ccco2)c2c3c(sc2n1)CN(C)CC3 -30.4%
CC(C)Oc1ccc(C(CC(=O)NCc2ccco2)c2ccccc2)cc1 (stereo not given) 6.23%
COc1ccc2c(c1)[nH]c1c(Cl)ncnc12 5.9%
CCOC(=O)c1ccc(NC(=S)Nc2ccc(Br)cc2N)cc1 -4.3%
COc1ccc(-n2ccc(-c3nn(-c4cccc(C(F)(F)F)c4)ccc3=O)n2)cc1 4.68%
Cc1ccc(/C=c2\sc3n(c2=O)CN(c2ccc(Br)cc2)CN=3)o1 -30.4%
O=C(O)c1ccc2c(c1)S(=O)(=O)c1cc(Cl)ccc1C2=O 6.12%
CCCCn1c(NCCO)nc2ccccc21 -2.66%
Clc1ccc2[nH]c3c(c2c1)CCc1cn[nH]c1-3 -37.9%
Cc1ccccc1/C=N/Nc1ncnc2nc[nH]c12 -20.2%
CC(=O)c1ccc(NC(=S)Nc2ccc3cn[nH]c3c2)cc1 -17.4%
COc1ccc(N=Nc2c(C)n[nH]c2C)cc1 4.04%
N#CCC(N)=C(C#N)C#N -1.58%
CC1OC(OCC2OC(Oc3c(-c4ccc(O)cc4)oc4cc(O)cc(O)c4c3=O)C(O)C(O)C2O)C(O)C(O)C1O (stereo not given) -20%
CCCCn1c(N2CCC(Cc3ccccc3)CC2)nc2c1c(=O)[nH]c(=O)n2C -5.72%
Cc1cccc(OCC(=O)Nc2nc3ccc([N+](=O)[O-])cc3s2)c1 5.01%
COc1ccc(-c2ccc(=O)n(Cc3cccc([N+](=O)[O-])c3)n2)cc1 -43.7%
CC1(C)Nc2ccc(O)cc2-c2c1ssc2=S -1.72%
CCC(C)CCN1C(Nc2ccccc2)=NC[C@@H]1Cc1ccccc1 (stereo not given in full) -7.86%
COc1ccc(N2C(=O)C3CCCN3C2c2cc(OC)c(OC)c(OC)c2)cc1 (stereo not given) 1.89%
CCOC(=O)C1CCCN(c2c(NCCCN3CCCC(C)C3)c(=O)c2=O)C1 (stereo not given) -0.476%
CCCOc1ccc(/C=N/NC(=O)CN2CCCCC2)cc1 -2.8%
COc1ccc(/C=C2\SC(N3CCc4ccccc4C3)=NC2=O)cc1 -31.4%
Cc1cccc(NC(=S)NN2CCN(C)CC2)c1 -6.09%
O=C1[C@H]2[C@H](C=CC[C@H]2C(=O)N2CCOCC2)CCN1Cc1ccccc1 5.23%
CCOC(=O)C1CCCN(c2c(NCCN(C)Cc3ccccc3)c(=O)c2=O)C1 (stereo not given) -7.74%
COCCN=C1N[C@@H](c2cccc(C(F)(F)F)c2)C(C(=O)OC)=C(C)N1Cc1ccccc1 -0.582%
O=C1OCc2cccc3cccc1c23 4.49%
Nc1ncnc(N)c1N=Nc1ccccc1 10.3%
CCN(CC)c1ccc(/C=C2\C(=O)c3ccc(C(=O)O)cc3C2=O)cc1 4.65%
CCOC(=O)C1=C(C)OC(N)=C(C#N)C1c1ccc(O)c(OC)c1 (stereo not given) 7.18%
O=c1[nH]c(=S)[nH]c2sccc12 -5.08%
O=C(COC(=O)c1cccs1)c1ccc2ccccc2c1 -4.36%
CCc1ccccc1NC(=O)C1CCCN(S(=O)(=O)c2ccc3c(c2)CC(C)N3C(C)=O)C1 (stereo not given) -3.11%
CCOC(=O)C(Cc1ccc(O)cc1)NC(=O)CCc1c[nH]c2ccccc12 (stereo not given) 0.971%
CC(C)(C)[C@H]1C=C(C(=O)N2CCN(Cc3ccccc3)CC2)O[C@@H](OCCCCO)C1 0.688%
COc1ccc2c(Cl)c(C(=O)N/N=C/c3cccnc3)sc2c1 7.43%
COc1ccccc1NC(=S)N/N=C/c1ccc(O)cc1 -0.12%
Cc1ccc(CN2CCN(c3ncccn3)CC2)o1 -2.31%
O=C1CCN(CCCc2ccccc2)CCN1[C@H](CO)c1ccccc1 5.58%
Oc1ccc(-c2nc3ncccn3c2Nc2ccc3c(c2)OCO3)cc1 0.488%
O=[N+]([O-])c1ccc(O)c(C=NNc2ccc(S(=O)(=O)O)cc2)c1 2.14%
Cc1cccc2nc(-c3cccc(NC(=O)c4ccc(Cl)cc4)c3)cn12 -7.42%
COc1ccc2c(c1)OC[C@H]1[C@H]2N2C(=O)CN(CC3CCCO3)C(=O)[C@@]2(C)[C@H]1c1ccccc1 (stereo not given in full) 15.3%
COc1ccccc1-c1sc2ccccc2c1C#Cc1ccc(N(C)C)cc1 11.4%
O=C(O)c1cc(N/N=C/c2c(O)ccc3ccccc23)ccc1Cl -0.869%
COc1cccc(-c2noc(N)c2C#N)c1 4.6%
N#Cc1c2ccc(O)cc2n2ccccc12 -4.28%
COc1ccc2c(c1)CCc1cc(C(=O)O)sc1-2 -18.2%
COc1ccc2c(c1)CCc1cn3nc(C)cc3nc1-2 -83.2%
COC(=O)c1sc2cnccc2c1N -37.3%
Brc1ccccc1C1=Nn2c(nnc2-c2ccccc2)SC1 -4.23%
COc1ccc(OC)c(C2=Nn3c(nnc3-c3ccco3)SC2)c1 10.8%
CCOC(=O)C1CCCN(c2c(N3CCN(C4CCCCC4)CC3)c(=O)c2=O)C1 (stereo not given) -3.65%
CC(C)Oc1ccc(C2CNC(=O)C2)cc1 (stereo not given) 5.01%
COC(=O)c1c(-c2ccc(S(C)(=O)=O)cc2)sc2ccc(OC)cc12 3.56%
COC(=O)c1[nH]c2cc(OC)ccc2c1N -3.32%
Cc1ccc2c(c1)N(CC(=O)NC1CCCCC1)C(=O)c1cccnc1O2 5.4%
CCN1CCN(CCCNC(=O)c2cc3cc4ccc(OC)cc4nc3o2)CC1 -30.7%
COc1cccc(Cn2nnc(C(=O)NCCc3ccc(Cl)cc3)c2N)c1 4.5%
COCCNC(=O)c1cc2cc3ccc(OC)cc3nc2o1 -36.9%
COc1ccc2cc3cc(C(=O)NCCCN4CCC(C)CC4)oc3nc2c1 -21.4%
CCCCN(CC)CCCNC(=O)c1cc2cc3ccc(OC)cc3nc2o1 14%
O=S1(=O)N=C(N(Cc2cccs2)c2ccc(O)cc2)c2ccccc21 -39.4%
CCCCC(=O)Nc1cc(Cl)ccc1C(=O)O 2.42%
CC(C)CC(NC(=O)C1CCC(C)CC1)C(=O)Nc1ccc2c(c1)OCCO2 (stereo not given) -0.401%
O=C(O)c1cc2ccccc2c2cc(Br)ccc12 6.75%
CCOCC(=O)Nc1nc2c(s1)C(=O)CC(C)(C)C2 -6.16%
O=C1CCCc2c1cc(C(=O)NCCCN1CCOCC1)c(=O)n2-c1ccc(Cl)cc1 15.7%
CCOc1ccccc1C(=O)Nc1ccccc1C(N)=O 16.9%
c1ccc2c(-c3nc(C4CCCCC4)no3)cc(-c3ccncc3)nc2c1 -12.2%
O=C(/C=C/c1ccccc1)Nc1cccc(C(=O)NC2CC2)c1 -23.3%
COc1cccc(C(=O)NNC(=O)/C=C/c2ccccc2)c1 -0.825%
O=C(O)/C=C/c1ccc2noc(-c3ccccc3)c2c1 9.02%
Nc1nonc1-n1nnc(C(=O)N/N=C\c2ccncc2)c1CN1CCCCC1 16.2%
COc1cc2cnc(-c3ccccc3)c(-c3ccc([N+](=O)[O-])cc3)c2cc1OC 5.36%
COC(=O)CSc1nc(N)c(C#N)c(C(C)C)c1C#N 4.01%
COc1ccc2nc3c(cc2c1)c(NC(=O)C1CCCO1)nn3CC(C)C (stereo not given) -39%
N#Cc1nc(-c2cccs2)oc1NCc1ccccc1Cl 4.98%
Cc1cccc(Cl)c1OCCCCn1ccnc1 -0.832%
c1cncc(-c2nc(NCCCn3ccnc3)c3ccccc3n2)c1 -32%
COc1cc(O)c2c(=O)c3c(O)ccc(O)c3oc2c1 15.1%
O=C(NN1C(=O)/C(=C/c2ccc(O)c([N+](=O)[O-])c2)SC1=S)c1ccccc1Cl 12.1%
CCCCOc1cccc(C(=O)NC(=S)Nc2ccc(Cl)c(C(=O)O)c2)c1 4.19%
CC(C)c1nnc(NC(=O)Cn2nc(-c3ccc4c(c3)OCCO4)ccc2=O)s1 5.79%
CCC(=O)Nc1nc(-c2ccc3c(c2)OCCO3)cs1 -27.9%
CSCC(=O)Nc1nc(-c2ccc3c(c2)OCCO3)cs1 -45.8%
c1ccc(Cc2nnc3sc(-c4ccc5c(c4)OCCO5)nn23)cc1 2.39%
Cn1nnnc1Sc1ncnc2scc(-c3ccc[nH]3)c12 6.62%
COCCCN(C(C)=O)c1nc(-c2ccc(OC)cc2)cs1 1.75%
CCCn1cnc2scc(-c3ccc(OC)cc3)c2c1=O 8.44%
COc1cc(CO)cc(Br)c1OCc1cccnc1 -1.47%
COc1cccc(/C=N/n2c(COc3ccccc3)n[nH]c2=S)c1O -73.5%
COC(=O)C1=C(C)N(CCCC(=O)O)C(=O)NC1c1ccc(Cl)cc1 (stereo not given) 1.53%
COc1ccc(-n2c(C)nc3cc(C(=O)NCc4ccco4)ccc32)cc1 6.49%
COc1ccc(-n2c(C)nc3cc(C(=O)NCc4ccc5c(c4)OCO5)ccc32)cc1 -5.27%
Cc1cccc(-n2nc3c(c2NC(=O)CCC2CCCCC2)CS(=O)C3)c1C (stereo not given) 8.66%
Cc1noc(NS(=O)(=O)c2ccc(N/C=C\C(=O)c3ccc(Br)cc3)cc2)c1C 2.2%
COc1ccc(C(=O)Nc2nc3ccccc3[nH]2)cc1S(=O)(=O)N1CCOCC1 6.37%
C=CCN1C(=O)/C(=C/c2ccccc2)S/C1=N/c1nccs1 11.6%
CC(C)(C)NC(=O)C(=O)NC(=O)c1c(F)cccc1Cl -4.54%
O=C(c1ccc2c(c1)OCCCO2)N1CCCCC1 3.39%
CC(NC(=O)COC(=O)c1ccc([N+](=O)[O-])s1)c1ccccc1 (stereo not given) -0.463%

— PubChem BioAssay AID588345 (Broad Institute, 2011)
